Source: PubChem BioAssay (NCATS)
Values without a mark were called inactive. Inconclusive results are not listed. A call without a number means that no potency is given here. Calls of active or inactive are those of the source. Unless noted, calls come from the whole dose curve; as a rule, active = well fitted curve in the direction sought with a large enough effect; inconclusive = small, poorly fitted or top-dose-only effect, or another doubt; inactive = no such curve, though single readings can be large; an effect the other way counts as inactive or inconclusive.

Assays:
[1] = AP1 Signaling Pathway (AID 357; active = well fitted curve in either direction with a large enough effect, not every such curve was filed as active;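 note: ME-180 reporter cells stimulated with EGF at its EC50 level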); details: ME-180 AP-1-bla reporter, EGF-induced, beta-lactamase ratio, 5 h; at 7.69 µM (top of the series) unless noted
Method in brief: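 Titration-series screen for positive or negative modulators of EC50 EGF-induced signaling in ME-180 cells carrying an AP-1-driven beta-lactamase reporter. After 5 hours at 37 degrees Celsius, CCF4 460nm/530nm emission ratio gave %Activity; AC50 values derived.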

[2] = molecular target: Cytochrome P450 1A2 (Homo sapiens) (UniProt P05177); experiment: p450-cyp1a2 (AID 410; calls by dose curve; note: potency is the fitted concentration of half-maximal effect)
Sequence of Cytochrome P450 1A2 (Homo sapiens) (P05177 whole entry, looked up): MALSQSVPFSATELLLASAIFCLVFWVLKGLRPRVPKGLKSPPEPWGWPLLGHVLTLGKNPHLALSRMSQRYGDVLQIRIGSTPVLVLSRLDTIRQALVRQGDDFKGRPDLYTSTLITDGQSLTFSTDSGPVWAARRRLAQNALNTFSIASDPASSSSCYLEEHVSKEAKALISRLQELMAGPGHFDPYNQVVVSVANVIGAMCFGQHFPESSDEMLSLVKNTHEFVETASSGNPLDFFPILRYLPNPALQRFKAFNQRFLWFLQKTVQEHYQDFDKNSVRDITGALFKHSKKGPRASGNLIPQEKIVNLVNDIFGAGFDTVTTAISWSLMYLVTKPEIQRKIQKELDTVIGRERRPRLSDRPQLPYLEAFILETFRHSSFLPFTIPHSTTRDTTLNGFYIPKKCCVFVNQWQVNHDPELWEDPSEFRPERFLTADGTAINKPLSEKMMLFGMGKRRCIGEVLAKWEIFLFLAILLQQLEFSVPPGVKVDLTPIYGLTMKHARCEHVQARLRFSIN
Method in brief: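 Luminescent demethylation readout: Luciferin-ME (100uM, equal to Km) turned over by 20nM CYP1A2 for 60 min at room temperature after NADPH regeneration addition, following 10 min compound preincubation. Normalization used 57 uM furafylline as full inhibition.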

[3] = NFAT Signaling Pathway (AID 444; active = well fitted curve in either direction with a large enough effect, not every such curve was filed as active;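 note: carbachol stimulus at about its EC50 of 1 µM final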); details: Jurkat NFAT-bla M1, carbachol, beta-lactamase ratio, 5 h; at 7.69 µM (top of the series) unless noted
Method in brief: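 Read-out: CCF4 FRET ratio (460 nm/530 nm) after 1 h RT dye loading, used for %activity and AC50 from titration series. Cells: Jurkat NFAT-β-lactamase/M1 line, treated with compound plus 1 uM carbachol for 5 h, 37 °C.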

[4] = molecular target: Glucocorticoid receptor (Homo sapiens) (UniProt P04150); experiment: GR-GFP Redistribution (AID 450;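 active = compounds whose dose series gives a full or clear partial fitted curve of increased nuclear translocation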; note: potency is the fitted concentration of half-maximal effect); details: U2OS GR-GFP nuclear translocation, laser cytometry, 2 h
Sequence of Glucocorticoid receptor (Homo sapiens) (P04150 whole entry, looked up, the tested form may be a part): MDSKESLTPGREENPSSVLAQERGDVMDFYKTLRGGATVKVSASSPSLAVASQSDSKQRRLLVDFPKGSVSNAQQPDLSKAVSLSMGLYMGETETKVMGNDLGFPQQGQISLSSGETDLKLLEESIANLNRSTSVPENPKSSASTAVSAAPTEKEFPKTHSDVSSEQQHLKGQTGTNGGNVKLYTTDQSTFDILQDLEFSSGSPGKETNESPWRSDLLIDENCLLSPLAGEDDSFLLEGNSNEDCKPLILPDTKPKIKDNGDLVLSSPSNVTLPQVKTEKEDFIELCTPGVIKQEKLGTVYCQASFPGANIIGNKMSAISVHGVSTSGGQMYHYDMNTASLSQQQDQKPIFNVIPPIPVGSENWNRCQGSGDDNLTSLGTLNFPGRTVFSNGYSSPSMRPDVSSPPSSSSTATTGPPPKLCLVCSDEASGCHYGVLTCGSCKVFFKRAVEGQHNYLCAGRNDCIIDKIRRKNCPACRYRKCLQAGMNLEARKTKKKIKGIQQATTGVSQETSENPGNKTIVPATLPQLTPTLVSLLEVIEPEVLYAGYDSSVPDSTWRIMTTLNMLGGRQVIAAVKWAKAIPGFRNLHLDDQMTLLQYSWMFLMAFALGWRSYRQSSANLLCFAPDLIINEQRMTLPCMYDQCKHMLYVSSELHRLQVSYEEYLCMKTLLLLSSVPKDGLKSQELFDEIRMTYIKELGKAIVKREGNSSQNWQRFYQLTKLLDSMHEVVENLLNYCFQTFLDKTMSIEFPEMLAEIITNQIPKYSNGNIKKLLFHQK

[5] = molecular target: Glucocorticoid receptor (Homo sapiens) (UniProt P04150); experiment: GR-EFC Redistribution (AID 451; calls by dose curve; note: potency is the fitted concentration of half-maximal effect); details: CHO-K1 GR-EFC translocation, beta-gal luminescence, 2 h
Method in brief: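 Translocation of GR-ED fusion to nuclear EA restores b-gal, read by luminescence after 1 h room-temperature detection. Engineered CHO-K1 biosensor cells, 1,000/well, exposed 2 h at 37 C to titrations up to 46 uM final.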

[6] = molecular target: 3',5'-cyclic-AMP phosphodiesterase 4B (Homo sapiens) (UniProt Q07343); experiment: qHTS Assay for Inhibitors of PDE-IV (AID 607; active = well fitted activation curve with a large enough effect in the main read-out, with a control signal flat, not every such curve was filed as active)
Sequence of 3',5'-cyclic-AMP phosphodiesterase 4B (Homo sapiens) (Q07343 whole entry, looked up): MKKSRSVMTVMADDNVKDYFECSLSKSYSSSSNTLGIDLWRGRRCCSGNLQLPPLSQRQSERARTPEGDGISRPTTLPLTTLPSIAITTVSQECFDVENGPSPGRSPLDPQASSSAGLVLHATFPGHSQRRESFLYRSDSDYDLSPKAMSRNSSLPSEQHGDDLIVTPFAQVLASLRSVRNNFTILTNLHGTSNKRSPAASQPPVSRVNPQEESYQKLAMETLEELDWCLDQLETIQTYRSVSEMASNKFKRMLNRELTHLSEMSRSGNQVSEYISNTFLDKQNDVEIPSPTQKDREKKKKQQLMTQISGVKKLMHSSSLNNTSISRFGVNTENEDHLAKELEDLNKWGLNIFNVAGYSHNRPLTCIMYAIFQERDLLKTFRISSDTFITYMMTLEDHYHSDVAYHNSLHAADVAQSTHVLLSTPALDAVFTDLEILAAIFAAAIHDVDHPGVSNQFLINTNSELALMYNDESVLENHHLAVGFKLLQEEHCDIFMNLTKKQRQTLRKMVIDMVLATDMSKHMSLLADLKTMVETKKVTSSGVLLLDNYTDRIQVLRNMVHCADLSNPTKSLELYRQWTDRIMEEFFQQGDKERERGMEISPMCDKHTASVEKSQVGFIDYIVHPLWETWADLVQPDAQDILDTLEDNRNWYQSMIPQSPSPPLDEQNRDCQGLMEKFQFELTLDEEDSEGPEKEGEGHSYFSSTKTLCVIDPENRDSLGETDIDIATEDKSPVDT
Method in brief: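 Live HEK293 cells with a modified cyclic nucleotide-gated (CNG) channel report intracellular cAMP via membrane-potential dye fluorescence (ex 535/em 590 nm). Endogenous PDE-IV was targeted. Compounds were tested at up to 22.9 uM final; RO 20-1724 100 uM served as control.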

[7] = molecular target: Dual specificity protein kinase CLK4 (Homo sapiens) (UniProt Q9HAZ1); experiment: qHTS Assay for Inhibitors of CDC-like Kinase 4 (Kinase-Glo Assay) (AID 1770); note: nearly all actives have a fitted effect of over 65% in size; note: potency is the fitted concentration of half-maximal effect
Sequence of Dual specificity protein kinase CLK4 (Homo sapiens) (Q9HAZ1 whole entry, looked up): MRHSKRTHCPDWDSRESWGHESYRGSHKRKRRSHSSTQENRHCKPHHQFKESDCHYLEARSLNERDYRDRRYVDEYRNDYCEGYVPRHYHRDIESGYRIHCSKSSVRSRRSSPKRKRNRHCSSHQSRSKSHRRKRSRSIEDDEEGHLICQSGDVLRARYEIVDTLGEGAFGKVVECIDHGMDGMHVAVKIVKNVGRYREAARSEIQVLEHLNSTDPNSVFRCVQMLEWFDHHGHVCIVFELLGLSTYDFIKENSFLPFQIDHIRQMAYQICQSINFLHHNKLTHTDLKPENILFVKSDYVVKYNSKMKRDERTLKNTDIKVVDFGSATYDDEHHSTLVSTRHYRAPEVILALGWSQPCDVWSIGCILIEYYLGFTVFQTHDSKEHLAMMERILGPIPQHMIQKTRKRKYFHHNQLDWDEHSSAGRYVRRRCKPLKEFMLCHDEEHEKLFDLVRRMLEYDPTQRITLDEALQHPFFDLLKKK
Method in brief: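 25 nM Clk4 with 100 uM RS repeat peptide and 1 uM ATP (final) in Tris pH7.5, 10 mM MgCl2, 4.5 h at room temperature. Remaining ATP measured by Kinase-Glo luciferase luminescence.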

[8] = molecular target: Dual specificity protein kinase CLK4 (Homo sapiens) (UniProt Q9HAZ1); experiment: qHTS Assay for Inhibitors of CDC-like Kinase 4 (ADP-Glo Assay) (AID 1771); note: nearly all actives have a fitted effect of over 70% in size; note: potency is the fitted concentration of half-maximal effect
Method in brief: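 ADP production was read by ADP-Glo luminescence after residual ATP depletion, following 1 h room-temperature reaction of 25 nM Clk4, 1 uM ATP and 100 uM RS peptide with MgCl2, EGTA, DTT and Triton X-100.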

[9] = molecular target: Dual specificity protein kinase CLK4 (Homo sapiens) (UniProt Q9HAZ1); experiment: qHTS Assay for Inhibitors of CDC-like Kinase 4 (ADP-FP Assay) (AID 1795); note: nearly all actives have a fitted effect of over 60% in size; note: potency is the fitted concentration of half-maximal effect;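 for activity change, negative = inhibition: recombinant human CLK4 phosphorylating RS repeat peptide at 1 µM ATP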
Method in brief: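 Recombinant Clk4 (6.25 nM) phosphorylated 100 uM RS repeat peptide with 1 uM ATP in 25 mM Tris pH 7.5, 10 mM MgCl2, 0.5 mM EGTA, 2.5 mM DTT, 0.01% Triton X-100 for 1 h. ADP was detected by Transcreener ADP2 competitive fluorescence polarization after 30 min at room temperature.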

[10] = molecular target: Ubiquitin carboxyl-terminal hydrolase 1 (Homo sapiens) (UniProt O94782); experiment: Inhibitors of USP1/UAF1: Pilot qHTS (AID 504865);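 note: rhodamine fluorescence freed from ubiquitin-rhodamine substrate followed over time; top concentration of the series differs between compounds; nearly all actives have a fitted effect of over 35% in size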
Sequence of Ubiquitin carboxyl-terminal hydrolase 1 (Homo sapiens) (O94782 whole entry, looked up): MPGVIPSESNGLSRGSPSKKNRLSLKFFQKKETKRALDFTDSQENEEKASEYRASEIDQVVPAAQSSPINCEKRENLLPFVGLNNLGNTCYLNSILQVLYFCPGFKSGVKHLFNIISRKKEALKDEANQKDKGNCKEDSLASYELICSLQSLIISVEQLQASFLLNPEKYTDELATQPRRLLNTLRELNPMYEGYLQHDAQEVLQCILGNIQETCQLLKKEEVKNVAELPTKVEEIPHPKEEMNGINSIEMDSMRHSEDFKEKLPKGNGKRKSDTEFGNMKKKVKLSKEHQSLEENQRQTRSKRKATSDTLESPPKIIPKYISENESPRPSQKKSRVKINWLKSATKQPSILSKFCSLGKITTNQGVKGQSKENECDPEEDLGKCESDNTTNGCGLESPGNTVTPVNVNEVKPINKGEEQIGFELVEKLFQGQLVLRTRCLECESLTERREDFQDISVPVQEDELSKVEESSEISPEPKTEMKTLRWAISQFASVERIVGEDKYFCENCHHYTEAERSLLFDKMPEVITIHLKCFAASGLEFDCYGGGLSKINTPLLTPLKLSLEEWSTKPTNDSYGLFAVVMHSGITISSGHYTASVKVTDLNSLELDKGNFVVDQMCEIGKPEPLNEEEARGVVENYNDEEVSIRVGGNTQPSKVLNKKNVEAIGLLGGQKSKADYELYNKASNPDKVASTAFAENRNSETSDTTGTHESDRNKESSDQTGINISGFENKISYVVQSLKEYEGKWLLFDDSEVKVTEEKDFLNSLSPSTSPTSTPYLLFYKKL
Method in brief: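 USP1/UAF1 complex at 1 nM preincubated 15 min at room temperature with compound, then Ub-Rho substrate added at 150 nM final. Fluorescence (480/540 nm) read kinetically in 50 mM HEPES pH 7.8, 0.5 mM EDTA, 1 mM TCEP, 0.1 mg/ml BSA, 0.01% Tween-20.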

[11] = Primary qHTS for small molecule stabilizers of the endoplasmic reticulum resident proteome: Secreted ER Calcium Modulated Protein (SERCaMP) assay (AID 1508630)
Method in brief: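 The SH-SY5Y reporter protocol was run at 3 concentrations up to 38.3 uM (primary) or 11 concentrations (follow-up): 16 h compound, 100 nM thapsigargin for 4 h, then extracellular luciferase luminescence.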

[12] = Stat Signaling Pathway (AID 446; active = well fitted curve in either direction with a large enough effect, not every such curve was filed as active;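 note: ME-180 cervical cancer cells given 40 pM IL-6 alongside compound; SIE-controlled beta-lactamase reporter measured as 460/530 nm FRET emission ratio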); details: ME-180 SIE beta-lactamase reporter, IL-6 stimulated, 5 h; at 7.69 µM (top of the series) unless noted
Method in brief: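 Overnight-plated ME-180 cells bearing a STAT Inducible Element beta-lactamase reporter; 5 h co-exposure to compound and 40 pM IL-6; values normalized to 300 pM IL-6 and 125 nM JAK inhibitor controls.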

[13] = molecular target: Mitogen-activated protein kinase 10 (Mus musculus) (UniProt Q61831); experiment: JNK3 AlphaScreen Assay (AID 530; active = well fitted curve in either direction with a large enough effect, not every such curve was filed as active;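 note: kinase came from lysate of stimulated human HepG2 cells; signal reports phosphorylation of biotinylated GST-cJun 1-79 at Ser73 with 10 µM ATP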)
Method in brief: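 qHTS titrations with 15 min compound pre-incubation before adding ATP (10 uM final). Read-out: AlphaScreen of Ser73-phosphorylated biotin-GST-cJun using HepG2 lysate JNK3 activated by IL-1β and TNFα.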

[14] = molecular target: Cytochrome P450 3A4 (Homo sapiens) (UniProt P08684); experiment: qHTS Assay for Inhibitors and Substrates of Cytochrome P450 3A4 (AID 884); note: potency is the fitted concentration of half-maximal effect; nearly all actives have a fitted effect of over 50% in size
Sequence of Cytochrome P450 3A4 (Homo sapiens) (P08684 whole entry, looked up): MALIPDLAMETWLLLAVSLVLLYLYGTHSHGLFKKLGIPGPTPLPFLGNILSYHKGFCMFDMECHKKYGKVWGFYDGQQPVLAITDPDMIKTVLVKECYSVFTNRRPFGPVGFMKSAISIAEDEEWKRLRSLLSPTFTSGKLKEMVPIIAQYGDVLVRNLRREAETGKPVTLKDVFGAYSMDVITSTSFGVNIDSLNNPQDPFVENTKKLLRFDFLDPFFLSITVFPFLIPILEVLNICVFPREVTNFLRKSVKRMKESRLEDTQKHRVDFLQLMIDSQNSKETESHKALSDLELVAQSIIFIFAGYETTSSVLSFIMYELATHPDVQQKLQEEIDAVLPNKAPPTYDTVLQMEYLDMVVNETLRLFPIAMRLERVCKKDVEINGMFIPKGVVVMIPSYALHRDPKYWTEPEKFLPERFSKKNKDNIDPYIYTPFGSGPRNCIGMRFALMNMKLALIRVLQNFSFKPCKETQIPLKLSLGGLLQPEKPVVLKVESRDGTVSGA
Method in brief: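 Luminescent readout of luciferin produced by CYP3A4 (20 nM) dealkylation of Luciferin-PPXE, 25 uM (its KM). NADPH-driven reaction ran 60 min at RT after 10 min compound preincubation; data scaled to 57 uM ketoconazole as 100% inhibition.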

[15] = molecular target: Cytochrome P450 3A4 (Homo sapiens) (UniProt P08684); experiment: qHTS Assay for Activators of Cytochrome P450 3A4 (AID 885); note: nearly all actives have a fitted effect of over 65% in size
Method in brief: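 Using 20nM recombinant human CYP3A4 in potassium phosphate (200mM), substrate Luciferin-PPXE at 25uM, luminescent luciferin detection followed a 60-min RT NADPH reaction; data scaled to 57 uM ketoconazole.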

[16] = molecular target: Cytochrome P450 2C19 (Homo sapiens) (UniProt P33261); experiment: qHTS Assay for Inhibitors and Substrates of Cytochrome P450 2C19 (AID 899); note: nearly all actives have a fitted effect of over 60% in size; note: potency is the fitted concentration of half-maximal effect
Method in brief: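 Reactions contain 5nM enzyme, 10uM Luciferin-H EGE (KM) and 50mM KPO4; compound preincubates 10 min at 37C, NADPH regeneration starts turnover for 60 min. Luminescence after detection reagent gives activity.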

[17] = molecular target: Cytochrome P450 2D6 (Homo sapiens) (UniProt P10635); experiment: qHTS Assay for Inhibitors and Substrates of Cytochrome P450 2D6 (AID 891); note: potency is the fitted concentration of half-maximal effect; nearly all actives have a fitted effect of over 60% in size
Sequence of Cytochrome P450 2D6 (Homo sapiens) (P10635 whole entry, looked up): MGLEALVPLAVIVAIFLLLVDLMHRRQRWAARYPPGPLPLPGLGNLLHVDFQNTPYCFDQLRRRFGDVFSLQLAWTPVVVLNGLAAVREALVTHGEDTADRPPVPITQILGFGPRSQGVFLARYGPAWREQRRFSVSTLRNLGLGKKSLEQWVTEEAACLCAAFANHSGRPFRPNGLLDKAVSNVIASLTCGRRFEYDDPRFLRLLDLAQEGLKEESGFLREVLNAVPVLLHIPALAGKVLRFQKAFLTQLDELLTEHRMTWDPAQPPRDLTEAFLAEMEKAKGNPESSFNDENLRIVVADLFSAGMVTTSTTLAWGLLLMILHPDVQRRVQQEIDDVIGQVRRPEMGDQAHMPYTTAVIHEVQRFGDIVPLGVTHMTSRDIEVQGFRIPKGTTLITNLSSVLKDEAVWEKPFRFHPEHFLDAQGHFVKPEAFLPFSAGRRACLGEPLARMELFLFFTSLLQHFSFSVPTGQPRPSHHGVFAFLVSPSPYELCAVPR
Method in brief: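 Luminescent read-out of luciferin formed by 5 nM human CYP2D6 demethylating 30 uM Luciferin-ME EGE (Km level) over 60 min at room temperature after NADPH regeneration addition. Data normalized to full inhibition by 1.43 uM quinidine.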

[18] = molecular target: Lysosomal acid glucosylceramidase (Homo sapiens) (UniProt P04062); experiment: Glucocerebrosidase-p2 (AID 348; in the data active = potency below about 10 µM; note: potency is the fitted concentration of half-maximal effect); details: purified GBA, blue fluorogenic substrate, 40 min
Sequence of Lysosomal acid glucosylceramidase (Homo sapiens) (P04062 whole entry, looked up): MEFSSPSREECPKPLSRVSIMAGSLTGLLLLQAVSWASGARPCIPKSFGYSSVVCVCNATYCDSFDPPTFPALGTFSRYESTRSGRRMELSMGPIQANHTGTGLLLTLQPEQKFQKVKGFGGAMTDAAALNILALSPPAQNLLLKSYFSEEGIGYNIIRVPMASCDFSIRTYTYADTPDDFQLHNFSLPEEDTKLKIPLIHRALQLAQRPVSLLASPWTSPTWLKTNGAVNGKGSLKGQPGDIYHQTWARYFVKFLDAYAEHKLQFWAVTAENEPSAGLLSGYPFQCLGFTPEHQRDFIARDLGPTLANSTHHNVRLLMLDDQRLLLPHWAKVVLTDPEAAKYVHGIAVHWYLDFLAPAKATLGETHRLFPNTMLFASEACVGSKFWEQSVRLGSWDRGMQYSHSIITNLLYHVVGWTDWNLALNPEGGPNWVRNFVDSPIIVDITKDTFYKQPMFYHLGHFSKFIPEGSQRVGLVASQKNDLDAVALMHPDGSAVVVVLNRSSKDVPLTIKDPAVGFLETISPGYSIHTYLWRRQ
Method in brief: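 Normal human glucocerebrosidase (0.2 nM) with blue fluorogenic substrate (80 uM final) in citrate/phosphate pH 5.9 with 10mM sodium taurocholate, 0.01% tween-20; 40 min RT, NaOH/glycine stop; fluorescence Ex 365/Em 440; AC50 from a titration from 0.6 nM upwards.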

[19] = qHTS Assay for Identification of Small Molecule Agonists for Hypoxia Response Element Signaling Pathway (AID 914; active = well fitted activation curve with a large enough effect in the signal ratio, with a control signal flat, not every such curve was filed as active; the % refers to the signal ratio; note: potency is the fitted concentration of half-maximal effect); details: ME-180 (cervical carcinoma) HRE-bla reporter, beta-lactamase ratio, CoCl2, 17 h; activation: active compounds read high
Method in brief: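 AC50 values come from titration-series %Activity, taken as the 460/530nm ratio of CCF4 fluorescence (excitation 405nm). CellSensor HRE-bla ME-180 cells were treated 17 hours at 37 C with compound plus an EC50 level of CoCl2.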

Row | Compound | activity change, negative = inhibition [1] [%] | Potency [2] | activity change, negative = inhibition [3] | Potency [4] [µM] | Potency [5] [µM] | Potency [6] | Potency [7] | Potency [8] | Potency [9] | Potency [10] | outcome [11] | activity, negative = inhibition [12] | Potency [13] | Potency [14] | Potency [15] | Potency [16] | Potency [17] | Potency [18] [µM] | Potency [19] | activation [19] [%]
1 | COCCn1c(=O)c(-c2ccc(Cl)cc2)nc2cnc(N(C)C)nc21 | -3.17 | 1 µM (active) | -3.15% | > 9.22 | > 46 | inactive | inactive | inactive | inactive | inactive | inactive |  |  |  |  |  |  |  |  | 
2 | COc1ncc2nc(-c3cn(C)c4ccccc34)c(=O)n(C)c2n1 | 4.21 | 1 µM (active) | 11.4% | > 9.22 | > 46 |  | inactive | inactive | inactive | inactive | inactive | 7.15% | inactive | 5.01 µM (active) | inactive | inactive |  |  |  | 
3 | COc1ccccc1CNc1ccnc(-c2ccccc2OC)n1 | -0.503 | 3.98 µM (active) | -0.0586% | > 46 | > 46 | inactive | inactive | inactive | inactive |  | inactive | 9.83% | inactive |  | inactive |  | 1.58 µM (active) |  |  | 
4 | O=c1c(-c2ccc(F)cc2)nc2cnc(Oc3cccc(Cl)c3)nc2n1C[C@H]1CCCO1 |  |  | -18.3% | > 9.22 | > 46 | inactive | inactive | inactive | inactive | inactive | inactive | -26% | inactive |  | inactive |  |  | > 11.4 |  | 
5 | CN(C)c1ncc2nc(-c3ccccc3)c(=O)n(Cc3cccs3)c2n1 |  |  |  | > 9.22 | > 46 |  | inactive | inactive | inactive | inactive | inactive |  |  |  | inactive |  |  | > 11.4 | 3.16 µM (active) | 
6 | COc1ccc(-c2nc3cnc(N(C)C)nc3n(Cc3ccc(F)cc3)c2=O)cc1 |  |  | 102% [activator] (active) | > 9.22 | > 46 | inactive | inactive | inactive | inactive | inactive | inactive | 126% [activator] (active) | inactive |  |  |  |  | > 11.4 |  | 
7 | COc1cccc(-c2nccc(N(C)Cc3ccco3)n2)c1 | -11.4 | 0.631 µM (active) | -1.32% | > 46 | > 46 | inactive | 8.91 µM (active) | 8.91 µM (active) | 7.94 µM (active) |  | inactive | -2.39% | inactive |  | inactive | 5.01 µM (active) | 1.26 µM (active) |  |  | -11.6
